For six compounds, Potency, outcome and max activation results are on record in PubChem BioAssay (Tox21).

The target of experiment [1] is Progesterone receptor (Homo sapiens) (UniProt P06401). Put plainly: qHTS assay to identify small molecule agonists of the progesterone receptor (PR) signaling pathway (AID 1346784; calls by dose curve; note: nearly all actives have a fitted effect of over 30% in size). Summed up:
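Compounds were tested for PR agonism in HEK 293T cells bearing a beta-lactamase gene under UAS control. Treatment lasted 16 hr at 37C; signal came from fluorescence of a FRET substrate.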

Experiment [2] can be described thus: qHTS assay to identify small molecule antagonists of the progesterone receptor (PR) signaling pathway - cell viability counter screen (AID 1346798). Note: series mostly up to about 92 µM; nearly all actives have a fitted effect of over 50% in size. In a few lines:
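Following a 4 hr attachment, PR-UAS-bla HEK293T cells in charcoal-stripped FBS medium were exposed to compounds with R5020 for 16 hr; CellTiter-Glo was added and luminescence read after 30 min at room temperature.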

Experiment [3] can be described thus: qHTS assay to identify small molecule agonists of the progesterone receptor (PR) signaling pathway - cell viability counter screen (AID 1346799; calls by dose curve; note: nearly all actives have a fitted effect of over 45% in size). In a few lines: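 Here, 3,000 PR-UAS-bla HEK293T cells per well were treated with compounds for 16 hr after a 6 hr preincubation at 37C and 5% CO2; cell viability is the CellTiter-Glo luminescence signal.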
The nature of experiment [4]: qHTS assay to identify small molecule antagonists of the TGF-beta/Smad signaling pathway - cell viability counter screen (AID 1346824). Note: nearly all actives have a fitted effect of over 50% in size. Note: potency is the fitted concentration of half-maximal effect. Summed up:
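Cytotoxicity counter-screen run in the same wells as the beta-lactamase Smad reporter read: CellTiter-Glo luminescence after 30 min at room temperature. HEK 293T SBE-bla cells had 5 hr compound exposure at 37 C with TGF-beta1 (0.25 ng/mL stock).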
On the technique in general: qHTS replaces the single test concentration by a dilution series.

A short description of experiment [5]: qHTS assay to identify small molecule agonists of the TGF-beta/Smad signaling pathway - cell viability counter screen (AID 1346829). Note: nearly all actives have a fitted effect of over 45% in size. Note: potency is the fitted concentration of half-maximal effect. Summed up: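 Cytotoxicity counter screen: CellTiter-Glo luminescence (30 min, room temperature) measured in the SBE-bla HEK 293T reporter wells after 5 hr compound treatment at 37 C and the 2 hr substrate step.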
The nature of experiment [6]: qHTS assay to identify small molecule agonists of the TGF-beta/Smad signaling pathway (AID 1346859; active = well fitted activation curve with a large enough effect in the signal ratio in the repeat runs, not every such curve was filed as active; the % refers to the signal ratio; note: series mostly up to about 77 µM). In a few lines:
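Each well held 4,000 SBE-bla HEK 293T cells incubated overnight before compound addition; 5 hr later the cleavable FRET substrate went on for 2 hr at room temperature, and fluorescence was read at two emissions.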

The target in experiment [7] is Thyrotropin-releasing hormone receptor (Homo sapiens) (UniProt P34981). The experiment in a line: qHTS assay to identify small molecule antagonists of the thyrotropin-releasing hormone receptor (TRHR) signaling pathway (AID 1346877; active = well fitted inhibition curve with a large enough effect in the repeat runs, not every such curve was filed as active; note: series mostly up to about 51 µM). Summed up: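 Intracellular calcium fluorescence, read kinetically every second over 3 min, reports TRH-evoked signalling in HEK293 cells carrying TRHR. Test compounds were added 5 min ahead of a 1 nM TRH challenge.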
Thyrotropin-releasing hormone receptor (Homo sapiens), sequence (P34981 whole entry, looked up): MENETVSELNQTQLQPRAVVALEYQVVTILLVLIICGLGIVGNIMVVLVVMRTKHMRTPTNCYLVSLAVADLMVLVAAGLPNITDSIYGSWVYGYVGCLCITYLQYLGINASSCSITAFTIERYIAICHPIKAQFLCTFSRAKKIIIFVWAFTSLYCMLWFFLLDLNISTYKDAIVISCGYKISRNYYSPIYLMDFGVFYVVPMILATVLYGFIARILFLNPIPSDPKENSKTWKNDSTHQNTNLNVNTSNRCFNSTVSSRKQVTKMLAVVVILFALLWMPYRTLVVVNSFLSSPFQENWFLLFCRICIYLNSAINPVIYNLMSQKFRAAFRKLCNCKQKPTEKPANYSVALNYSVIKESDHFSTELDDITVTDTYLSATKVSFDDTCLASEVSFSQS

The target is the same in experiment [8]. Put plainly: qHTS assay to identify small molecule agonists of the thyrotropin-releasing hormone receptor (TRHR) signaling pathway (AID 1346891; calls by dose curve; note: series mostly up to about 58 µM). Summed up:
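Screening of agonists relied on calcium signalling in HEK293 cells expressing human TRHR: dye loading 2 h at 37 °C preceded compound addition and a 3-min fluorescence time course.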

The nature of experiment [9]: Human pregnane X receptor (PXR) small molecule agonists, qHTS cell viability counter screen (AID 1346977). Note: nearly all actives have a fitted effect of over 50% in size. Note: potency is the fitted concentration of half-maximal effect. In a few lines: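 Tox21 qHTS format; PXR-Luc HepG2, 2,000/well, charcoal-stripped FBS 5%. Cpd exposure 24hr. Read: CellTiter-Fluor fluorescence, multiplexed with luciferase.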
The nature of experiment [10]: Caspase-3/7 induction in HepG2 cells by small molecules, qHTS assay (AID 1346978). Note: nearly all actives have a fitted effect of over 15% in size. Summed up: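 Caspase-3/7 induction was measured by Caspase-Glo 3/7 luminescence (30 min, room temperature) after a 17 hr compound exposure of wild-type HepG2 cells seeded at 2,000 per well and pre-incubated 5 hr.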
Experiment [11] in a line: Caspase-3/7 induction in CHO-K1 cells by small molecules, qHTS assay (AID 1346980). Note: nearly all actives have a fitted effect of over 15% in size. Summed up:
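Luminescent Caspase-Glo 3/7 read (30min, room temperature) quantified apoptosis induction. Cells were wild-type CHO-K1, treated with compound for 17hr at 37 C and 5% CO2.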

Experiment [12] is described as follows: Caspase-3/7 induction in HepG2 cells by small molecules, qHTS cell viability counter screen (AID 1346981). Note: nearly all actives have a fitted effect of over 30% in size. Note: potency is the fitted concentration of half-maximal effect. In a few lines:
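HepG2, WT, 2,000 cells/well; 5 hr pre-incubation 37 C/5% CO2; compound pin-transferred from DMSO; 16 hr exposure; CellTiter-Fluor, 1 hr; fluorescence read.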

The target of experiment [13] is Nuclear receptor subfamily 1 group I member 2 (Homo sapiens) (UniProt O75469). The experiment in a line: Human pregnane X receptor (PXR) small molecule agonists, qHTS assay (AID 1346982). Note: nearly all actives have a fitted effect of over 35% in size. Note: potency is the fitted concentration of half-maximal effect. Summed up: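 Luciferase signal from ONE-Glo (30 min, room temperature) measured activation of hPXR-driven CYP3A4 reporter expression in PXR-Luc HepG2 cells treated with compounds for 24 hr at 37 C.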
Nuclear receptor subfamily 1 group I member 2 (Homo sapiens), sequence (O75469 whole entry, looked up): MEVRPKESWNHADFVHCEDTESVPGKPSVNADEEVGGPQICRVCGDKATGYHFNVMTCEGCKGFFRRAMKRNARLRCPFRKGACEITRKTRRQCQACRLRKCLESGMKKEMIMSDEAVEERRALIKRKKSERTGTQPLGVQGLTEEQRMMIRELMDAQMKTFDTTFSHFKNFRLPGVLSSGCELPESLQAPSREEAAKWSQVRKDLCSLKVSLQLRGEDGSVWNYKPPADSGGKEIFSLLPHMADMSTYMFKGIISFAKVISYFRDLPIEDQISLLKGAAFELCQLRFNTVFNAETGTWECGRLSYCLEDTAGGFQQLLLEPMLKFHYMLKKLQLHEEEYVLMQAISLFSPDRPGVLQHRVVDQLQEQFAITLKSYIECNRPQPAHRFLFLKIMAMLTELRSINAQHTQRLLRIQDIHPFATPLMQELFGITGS

The target in experiment [14] is Cytochrome P450 2D6 (Homo sapiens) (UniProt P10635). The experiment in a line: Cytochrome P450 Family 2 Subfamily D Member 6 (CYP2D6) small molecule antagonists: luciferase reporter qHTS assay (AID 1671196). Note: nearly all actives have a fitted effect of over 50% in size. Note: potency is the fitted concentration of half-maximal effect. In a few lines:
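Read-out is luminescence from luciferin formed by CYP2D6 turnover of a proluciferin substrate, recorded as relative luminescence units. Reactions ran 1 h at room temperature after NADPH regeneration solution was added.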
In general terms: In a reporter assay the amount or activity of a reporter protein is the signal.

Experiment [15] addresses Cytochrome P450 2C19 (Homo sapiens) (UniProt P33261). Put plainly: Cytochrome P450 Family 2 Subfamily C Member 19 (CYP2C19) small molecule antagonists: luciferase reporter qHTS assay (AID 1671197). Note: nearly all actives have a fitted effect of over 65% in size. Note: potency is the fitted concentration of half-maximal effect. In a few lines: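 Luminescent readout of CYP2C19 activity: luciferin product detected 20 min after adding detection reagent. Before that, compound and enzyme-substrate mix preincubated 10 min at room temperature; NADPH-regenerating system started a 1 h, 37C reaction. Ketoconazole as positive control.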

Experiment [16] in a line: Caspase-3/7 induction in CHO-K1 cells by small molecules, qHTS cell viability counter screen (AID 1346979). Note: nearly all actives have a fitted effect of over 35% in size. Note: potency is the fitted concentration of half-maximal effect. In a few lines:
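CellTiter-Fluor viability check, qHTS format: wild-type CHO-K1, 16hr compound treatment, 1hr reagent incubation, fluorescence read.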

For experiment [17], the target named is Nuclear receptor subfamily 1 group I member 2 (Rattus norvegicus) (UniProt Q9R1A7). The experiment in a line: Rat pregnane X receptor (rPXR) activation by small molecules, qHTS assay (AID 1346983). Note: nearly all actives have a fitted effect of over 20% in size. The note with it: rPXR luciferase reporter cells, One-Glo luminescence, 24 h; max activation: stronger effect = higher value. In a few lines:
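Luminescent readout (One-Glo luciferase, 30 min room temperature) followed 24 hr compound treatment at 37 C of rPXR cells plated 2,000 per well and preincubated 5hr; qHTS format with compounds delivered in DMSO.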

In experiment [18] the target is Nuclear receptor subfamily 1 group I member 2 (Homo sapiens) (UniProt O75469). Put plainly: CYP3A4 induction through human pregnane X receptor (PXR) by small molecules, qHTS assay (AID 1346984). Note: nearly all actives have a fitted effect of over 40% in size. Summed up:
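Luminescence readout: luciferase signal after One-Glo (30 min, room temperature), following 3 h at 37C with 3uM final Luciferin-IPA P450 substrate. Cells were DPX-2 (HepG2, PXR/CYP3A4-luc co-transfected) dosed for 24 h.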

For experiment [19] the target is unchanged. The experiment in a line: Human pregnane X receptor (PXR) activation by small molecules, qHTS assay (AID 1346985). Note: nearly all actives have a fitted effect of over 40% in size. Summed up:
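DPX-2 cells (HepG2 co-transfected with a PXR response element and a CYP3A4-promoter luciferase construct) were seeded at 2,000 per well, rested 5 hr at 37C, then exposed to DMSO-dissolved compounds for 24 hr. Activation was read as luciferase luminescence.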

Each structure is given as a SMILES string. “And” between values parts separate entries of the source, which are not always exact repeats. Identical values can stand only once. Inconclusive results are not listed. The source holds several records for some structures; these can differ, active in one and inactive in another. The source made the active and inactive calls. Unless noted, calls come from the whole dose curve; as a rule, active = well fitted curve in the direction sought with a large enough effect in the repeat runs; inconclusive = weak or mixed curves; inactive = no such curve, though single readings can be large; an effect the other way counts as inactive or inconclusive.
% is set by controls: 0 for no effect and ±100 for the full control effect.

Cytochrome P450 2D6 (Homo sapiens), sequence (P10635 whole entry, looked up): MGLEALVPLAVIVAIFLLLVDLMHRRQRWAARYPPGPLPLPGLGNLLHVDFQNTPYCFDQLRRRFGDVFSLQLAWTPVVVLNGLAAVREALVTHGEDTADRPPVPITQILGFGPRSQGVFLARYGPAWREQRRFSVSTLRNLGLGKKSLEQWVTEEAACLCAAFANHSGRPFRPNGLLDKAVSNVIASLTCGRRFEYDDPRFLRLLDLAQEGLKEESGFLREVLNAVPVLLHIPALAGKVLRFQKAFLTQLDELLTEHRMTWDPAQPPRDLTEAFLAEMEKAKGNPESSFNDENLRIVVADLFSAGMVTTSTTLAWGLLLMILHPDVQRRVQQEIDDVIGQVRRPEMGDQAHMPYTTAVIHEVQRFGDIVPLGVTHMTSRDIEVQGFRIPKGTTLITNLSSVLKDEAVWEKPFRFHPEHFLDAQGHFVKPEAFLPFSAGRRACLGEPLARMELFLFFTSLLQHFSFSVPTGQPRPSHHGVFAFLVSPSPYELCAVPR
Cytochrome P450 2C19 (Homo sapiens), sequence (P33261 whole entry, looked up): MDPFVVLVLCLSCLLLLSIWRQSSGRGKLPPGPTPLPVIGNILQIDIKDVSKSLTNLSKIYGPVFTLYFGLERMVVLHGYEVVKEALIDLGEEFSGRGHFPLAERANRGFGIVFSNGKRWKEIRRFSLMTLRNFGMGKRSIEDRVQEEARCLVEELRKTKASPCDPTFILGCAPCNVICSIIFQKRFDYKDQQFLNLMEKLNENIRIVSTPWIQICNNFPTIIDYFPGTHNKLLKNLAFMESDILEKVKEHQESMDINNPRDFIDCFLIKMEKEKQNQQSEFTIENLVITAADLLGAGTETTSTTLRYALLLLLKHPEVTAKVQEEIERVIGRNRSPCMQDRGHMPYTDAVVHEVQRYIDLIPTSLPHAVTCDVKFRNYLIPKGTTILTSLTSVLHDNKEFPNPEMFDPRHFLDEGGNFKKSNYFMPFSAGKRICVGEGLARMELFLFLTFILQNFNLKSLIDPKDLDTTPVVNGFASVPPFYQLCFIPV
Progesterone receptor (Homo sapiens), sequence (P06401 whole entry, looked up): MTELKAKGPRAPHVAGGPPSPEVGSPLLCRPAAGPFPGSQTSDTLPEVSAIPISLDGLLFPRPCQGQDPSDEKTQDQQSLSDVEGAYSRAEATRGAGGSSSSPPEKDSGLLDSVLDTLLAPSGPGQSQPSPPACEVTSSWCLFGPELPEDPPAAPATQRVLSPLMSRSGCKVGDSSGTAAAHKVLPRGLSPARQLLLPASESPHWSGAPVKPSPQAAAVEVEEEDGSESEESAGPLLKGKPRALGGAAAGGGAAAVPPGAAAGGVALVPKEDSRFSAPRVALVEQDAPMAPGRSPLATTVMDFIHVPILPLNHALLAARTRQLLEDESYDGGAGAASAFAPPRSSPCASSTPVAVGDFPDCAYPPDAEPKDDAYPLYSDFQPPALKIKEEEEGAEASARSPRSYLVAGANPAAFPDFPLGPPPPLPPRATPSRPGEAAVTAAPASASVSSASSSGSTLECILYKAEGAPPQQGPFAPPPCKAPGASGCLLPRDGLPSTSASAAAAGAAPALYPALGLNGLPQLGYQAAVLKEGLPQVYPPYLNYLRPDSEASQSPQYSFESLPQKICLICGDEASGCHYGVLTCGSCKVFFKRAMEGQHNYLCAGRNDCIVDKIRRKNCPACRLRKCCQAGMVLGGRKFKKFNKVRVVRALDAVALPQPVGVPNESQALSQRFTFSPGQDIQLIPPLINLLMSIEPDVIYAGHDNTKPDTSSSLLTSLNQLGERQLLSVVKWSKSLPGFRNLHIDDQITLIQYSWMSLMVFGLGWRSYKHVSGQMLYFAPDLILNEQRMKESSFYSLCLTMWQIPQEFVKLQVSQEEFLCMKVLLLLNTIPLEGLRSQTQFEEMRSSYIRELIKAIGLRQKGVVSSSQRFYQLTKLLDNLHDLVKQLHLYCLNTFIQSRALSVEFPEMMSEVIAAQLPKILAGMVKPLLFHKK
Nuclear receptor subfamily 1 group I member 2 (Rattus norvegicus), sequence (Q9R1A7 whole entry, looked up): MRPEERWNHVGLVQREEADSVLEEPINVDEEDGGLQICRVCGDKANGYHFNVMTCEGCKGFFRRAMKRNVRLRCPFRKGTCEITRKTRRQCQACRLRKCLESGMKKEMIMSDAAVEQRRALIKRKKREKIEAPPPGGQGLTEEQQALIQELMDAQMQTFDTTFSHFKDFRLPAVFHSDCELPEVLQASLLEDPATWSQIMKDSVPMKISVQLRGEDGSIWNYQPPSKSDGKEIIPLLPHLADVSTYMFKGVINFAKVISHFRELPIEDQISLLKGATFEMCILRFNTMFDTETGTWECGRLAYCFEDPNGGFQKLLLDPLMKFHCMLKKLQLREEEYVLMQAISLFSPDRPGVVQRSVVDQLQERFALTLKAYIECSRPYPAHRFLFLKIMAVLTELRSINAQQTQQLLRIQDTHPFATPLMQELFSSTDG

For the compound `Nc1c2c(nc3ccccc13)CCCC2`, the Potency entry in experiment [1], in experiment [2], in experiment [3], in experiment [4], in [5] and in experiment [7] was “inactive” throughout. In addition, the Potency result in [8], in [10], in [11] and in [12] was “inactive” each time. The outcome in [6] was inactive. Besides, the Potency in [9] is 54.5 µM (active); in [13] it was 48.6 µM (active) and 38.6 µM (active) and inactive; in experiment [14] it was 3.56 µM (active) and 11.2 µM (active) and 11 µM (active); in experiment [15], 39.9 µM (active) and inactive.
For the compound `CCc1nc(N)nc(N)c1-c1ccc(Cl)cc1`, the Potency result in [1], in experiment [2], in experiment [3], in experiment [4], in [10] and in [16] was “inactive” in each case. In addition, the Potency result in experiment [11], in experiment [12] and in experiment [15] was “inactive” in each case. Also, the Potency result was “inactive and 16.9 µM (active)” in [5]; 49.3 µM (active) in experiment [9]; 62.1 µM (active) in experiment [13]; 9.07 µM (active) and 15.9 µM (active) and 13.8 µM (active) in [14]. In addition, in experiment [6], the outcome was inactive.
On to `CC12CCC(CC1)C(C)(C)O2`, for which the Potency result in [1], in [2], in [3], in experiment [4], in experiment [5] and in [7] was “inactive” throughout. Besides, the Potency entry in experiment [8], in experiment [9], in [10], in experiment [11], in experiment [12] and in experiment [18] was “inactive” throughout. For the same compound, the Potency entry in experiment [14] and in [15] was “inactive” throughout. In addition, the compound was called inactive in experiment [6] and in [19]. For the same compound, in experiment [17], the max activation is -0.857% (inactive).
`Cc1ncc([N+](=O)[O-])n1C`: the Potency entry in experiment [1], in [2], in [3], in experiment [4], in experiment [5] and in [7] was “inactive” in each case. Besides, the Potency entry in experiment [8], in [9], in [10], in experiment [11], in experiment [12] and in [14] was “inactive” throughout. Further, the Potency entry in [15] was “inactive”. The outcome in experiment [6] was inactive.
Consider `O=C(Nc1ncc([N+](=O)[O-])s1)c1cccs1`, for which the Potency entry in experiment [1], in [2], in experiment [3], in [7], in [8] and in experiment [10] was “inactive” throughout. The Potency result in experiment [11] and in experiment [18] was “inactive” each time. Further, the Potency in experiment [4] was 10.7 µM (active); in experiment [5], 15.1 µM (active); in experiment [9] it was 23.7 µM (active); in [12], 29.8 µM (active); in experiment [13], 0.531 µM (active); in experiment [14], 12.3 µM (active). Moreover, the Potency in experiment [15] is 8.71 µM (active). The outcome in experiment [6] was inactive.
With `COc1cccc(O)c1O`, the Potency entry in experiment [1], in experiment [2], in experiment [3], in [4], in experiment [5] and in [7] was “inactive” in each case. For the same compound, the Potency result in [8], in experiment [10] and in experiment [11] was “inactive” each time. In experiment [6], the compound was called inactive. For the same compound, the Potency was 63.5 µM (active) in experiment [16], 25.3 µM (active) in experiment [13] and 58.6 µM (active) in experiment [15].
